Shown are actives, neighbours in structure and some others; about 32% of the full set was active somewhere.
PostGolgi yeast: growth inhibition of a yeast mutant, post-Golgi transport screen. 98,000 tested, 0.9% active. inhibition, % at 10 µM. AID 739. post-Golgi transport phenotypic cell assay;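 further: yeast cells grown in 1536-well plates; yeast grown about 18 h at 30C before absorbance read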
PostGolgi ctrl: growth of the yeast control strain, post-Golgi counter-screen | AID 738 | inhibition, % at 10 µM | efflux-deficient yeast background strain, growth absorbance A615, 16 h | 98,000 tested, 5% active
CYP2C19 act: cytochrome P450 2C19 (human) activation | activation factor at 5 µM | recombinant CYP2C19, luciferin-H EGE luminescence; hits give high values; 0 = fully inhibited enzyme, 1 = untreated enzyme | AID 1025 | 96,000 tested, under 10 active;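 active means activation factor of at least 2 at 5 µM in the primary screen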
CYP2C9 inh: inhibitors of human CYP2C9; CYP2C9 Supersomes, luciferin-H conversion, luminescence; 96,000 tested, 20% active; inhibition, % at 5 µM;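 active means blocking of liver enzyme CYP2C9 beyond about 50% at 5 µM, limit read from the data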
Target sequence (P11712 whole entry, looked up): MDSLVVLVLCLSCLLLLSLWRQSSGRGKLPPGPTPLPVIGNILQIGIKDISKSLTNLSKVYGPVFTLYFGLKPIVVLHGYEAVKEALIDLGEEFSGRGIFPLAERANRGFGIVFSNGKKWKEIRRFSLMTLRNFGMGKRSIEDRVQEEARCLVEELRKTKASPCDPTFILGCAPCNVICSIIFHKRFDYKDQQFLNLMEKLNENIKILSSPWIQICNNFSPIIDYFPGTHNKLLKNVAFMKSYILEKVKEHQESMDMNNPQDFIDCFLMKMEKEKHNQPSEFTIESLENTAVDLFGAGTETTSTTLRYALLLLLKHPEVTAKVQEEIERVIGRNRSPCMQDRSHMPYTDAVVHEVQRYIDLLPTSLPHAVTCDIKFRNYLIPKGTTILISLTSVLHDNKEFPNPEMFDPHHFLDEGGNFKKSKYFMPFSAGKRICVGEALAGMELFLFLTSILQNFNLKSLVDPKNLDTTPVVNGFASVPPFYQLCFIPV
CYP2C9 activ: CYP2C9 (human) activation; P11712; recombinant CYP2C9, luciferin-H conversion, luminescence; hits give high values; factor 1 = untreated enzyme, 0 = blocked; activation factor at 5 µM; 96,000 tested, 1.4% active;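 active means activation factor of 2 or more for CYP2C9 at a 5 µM dose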
CYP2C19 inhib: human CYP2C19 inhibition. P33261. CYP2C19 Supersomes, luciferin-H EGE luminescence, 30 min. inhibition, % at 5 µM. 96,000 tested, 21% active;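 active means CYP2C19 inhibition above a set limit at 5 µM in the primary screen, cut at about 50% in these data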
Each line names hits and unclear results; the compound was inactive in the other large screens. Unless noted, no stated cut-off is given here; in the data, active means inhibition above about 30%; inactive means the rest.

O=c1oc(-c2ccccc2F)nc2c1cnn2-c1ccccc1	none
Oc1c(C(c2ccco2)N2CCOCC2)sc2ncnn12 (stereo not given)	none
CCOc1cc(-c2nn3cnnc3s2)cc(OCC)c1OCC	none
O=C(NC(NCC1CCCO1)C(Cl)(Cl)Cl)c1cccc2ccccc12 (stereo not given)	none
CC(CNC(=O)C(=O)NC(C)CCc1ccccc1)Cc1ccccc1 (stereo not given)	none
Cc1ccccc1NC(=O)CSc1nc(N)c(C#N)c(-c2cccs2)c1C#N	CYP2C9 inh 53, CYP2C19 inhib 62
Cn1c(SCC2CCCO2)nnc1-c1ccncc1 (stereo not given)	CYP2C19 inhib 66
COc1ccc(C2NCCC3(O)CCCCC23)c(OC)c1OC (stereo not given)	none
Clc1ccc(-c2cc(CSc3ccccc3)on2)cc1	none
O=C(NCCOc1nc(N2CCCCC2)nc(N2CCOCC2)n1)Nc1ccccc1	CYP2C9 inh 69.0
O=C(O)CSc1nc2ccc(Cl)cc2[nH]1	none
COc1ccc(-c2nc3n(n2)C(c2ccncc2)C(C(N)=O)=C(C)N3)cc1 (stereo not given)	none
CC(=O)c1c(C)[nH]c(C(=O)Nc2c(C)n(C)n(-c3ccccc3)c2=O)c1C	none (no result: PostGolgi yeast, PostGolgi ctrl)
COc1cccc(/C=N/n2c(C)nc3ccccc3c2=O)c1O	CYP2C9 inh 68.6
COc1ccccc1CNC(=O)CNCC1CCCO1 (stereo not given)	none
Cc1ccc(S(=O)(=O)N2CCCC2C(=O)O)s1 (stereo not given)	none
O=C1Nc2ccc(S(=O)(=O)N3CCCC3)c3ccc(S(=O)(=O)N4CCCC4)c1c23	none
CC(c1nnc(SCC(=O)NC(=O)NCc2ccco2)n1-c1ccc(Cl)cc1)N(C)C (stereo not given)	none
c1ccc(Cc2nnc3n2CCCCC3)cc1	none
O=C(c1ccco1)N(CCCN1CCOCC1)c1nc(-c2ccc(F)cc2)cs1	CYP2C9 inh 66.8
COC(=O)C(C(=O)OC)C(C)C(C(=O)OC)C(=O)OC	none
CCCn1nc2cc(C(=O)NCc3ccccc3OC)ccc2c1OCC	none
COC(=O)c1cc2ccc(OC)c(OC)c2c(=O)s1	CYP2C19 inhib 57
COc1ccc2c(c1)C(C)CC(C)(C)N2C(=O)CSc1nc2ccccc2s1 (stereo not given)	CYP2C9 inh 54, CYP2C19 inhib 71
COc1cc(CNCc2ccco2)ccc1OCc1ccccc1	CYP2C19 inhib 52
Nc1ncnc2nc(SCC(=O)N3CCN(c4ccccc4)CC3)[nH]c12	none
Cc1cc(C)c(C#N)c(SCC2COc3ccccc3O2)n1 (stereo not given)	none
CC(C)(C)NC(=O)CSc1nccn1Cc1ccccc1	none
COc1ccccc1OCCc1nnc(N)s1	none
Cc1ccc(OCC(=O)OC2CCS(=O)(=O)C2)cc1 (stereo not given)	none
COc1ccccc1NC(=O)CN1CCN(CC(=O)Nc2ccc3c(c2)OCO3)CC1	CYP2C19 inhib 88
COc1ccc(/C=C/C(O)=C2/C(=O)N(C)C3(C)CC2c2ccccc2O3)cc1 (stereo not given)	none
CC(=N/O)/C(=N\O)c1ccc(C)o1	none
Cc1ccc(-c2csc(N3CCC(C(N)=O)(N4CCCCC4)CC3)n2)cc1	none
O=C(O)C1C2CCC(O2)C1C(=O)NCCC1=CCCCC1 (stereo not given)	PostGolgi ctrl 30
CCOC(=O)CNC(=O)Nc1nnc(-c2ccc(OCC)cc2)o1	none
CCNC(=O)COc1ccc2ccccc2c1	none
O=C(OCc1ccccc1)N1CCOCCOCCN(C(=O)OCc2ccccc2)CCOCCOCC1	CYP2C9 inh 84
Cn1cccc1Cc1nnc(SCC(=O)Nc2ccc3c(c2)OCO3)n1CCc1ccccc1	CYP2C9 inh 57, CYP2C19 inhib 55
CCN1CCN(CCCNC(=O)c2cc3cc4ccc(OC)cc4nc3o2)CC1	PostGolgi ctrl 35
CCCc1[nH]n(-c2nc3ccccc3s2)c(=O)c1C=NCC(C)C	CYP2C9 inh 51
Cc1nnc(SCC(=O)N2CCC(C(=O)Nc3nccs3)CC2)n1Cc1ccccc1	none (no result: CYP2C19 act, CYP2C9 inh, CYP2C9 activ, CYP2C19 inhib)
CC(C)C(c1nnnn1C1CCCC1)N(C)C1CCCCC1 (stereo not given)	CYP2C9 inh 51.2
CC(=O)c1cc(OC(=O)c2ccncc2)ccc1OC(=O)c1ccncc1	CYP2C9 inh 65.0, CYP2C19 inhib 89.6
CCC(Cc1ccccc1)NC(=O)C1CCN(S(=O)(=O)c2c(C)noc2C)CC1 (stereo not given)	none
CCCCNc1nc(-c2ccccc2)nc(-n2ccnc2)n1	CYP2C9 inh 85, CYP2C19 inhib 86
CN1CCc2nc(SCC(=O)Nc3ccc(F)cc3)c(C#N)cc2C1	CYP2C9 inh 75.0, CYP2C19 inhib 89.5
CCOC(=O)C1CCN(C(=O)COc2ccc(N(C)S(=O)(=O)c3cccs3)cc2)CC1	CYP2C9 inh 90, CYP2C19 inhib 62
Cc1csc(NC(=O)CSc2nnc(-c3ccoc3C)n2CCc2ccccc2)n1	CYP2C9 inh 57
COC(=O)C1=C(N)Oc2cc(C)n(CCCn3ccnc3)c(=O)c2C1c1cccc(Cl)c1 (stereo not given)	CYP2C9 inh 92.0, CYP2C19 inhib 83.0 (no result: PostGolgi yeast, PostGolgi ctrl)
Cc1ccc(CC(=O)N2CCN(c3ccccn3)CC2)cc1	CYP2C9 inh 87, CYP2C19 inhib 98
CCNC(=S)NNC(=O)c1cc(-c2ccc(OCC)cc2)nc2ccccc12	CYP2C9 inh 79
COCCNS(=O)(=O)c1cccc2cccnc12	none
O=C(Nc1ccc(-n2nncc2-c2ccco2)cc1)c1cccc(F)c1	CYP2C9 inh 72.0, CYP2C19 inhib 96.1
Cc1ccc(OCC(=O)N2CCN(C(=O)Cc3ccccc3)CC2)cc1	PostGolgi ctrl 31
O=C(c1ccc2c(c1)OCCO2)N(c1ccccn1)C1CCCCC1	CYP2C9 inh 52
O=C1NC(Cc2c[nH]c3ccccc23)C(=O)N1CCOc1ccccc1 (stereo not given)	CYP2C9 inh 57, CYP2C19 inhib 82
COc1ccc(S(=O)(=O)N(C)CC(=O)NCc2cccnc2)cc1Cl	CYP2C19 inhib 54
N#C/C(=C\c1ccc(Cl)cc1Cl)c1n[nH]c(Cn2cncn2)n1	CYP2C9 inh 78, CYP2C19 inhib 61
COC(=O)c1cccc(COC(=O)c2ccc(CS(=O)(=O)c3ccc(C)cc3)cc2)c1	CYP2C9 inh 76.6
CCOC(=O)N1CCN(c2nc(-c3cccc(OC)c3)cc(C(F)(F)F)n2)CC1	none
COc1ccccc1NC(=O)C1=C(C)Nc2nc(CCCO)nn2C1c1cccnc1 (stereo not given)	none
C/C(=N\NS(=O)(=O)c1ccc(Cl)cc1)c1ccc(O)cc1	CYP2C9 inh 78, CYP2C19 inhib 83
COc1ccc(C(=O)N2c3cc4c(cc3C(C)=CC2(C)C)OCO4)cc1	CYP2C9 inh 95, CYP2C19 inhib 92
O=c1cc(CN2CCN(CCO)CC2)c2cc3c(cc2o1)CCC3	none
Cc1cccc(OCC(=O)Nc2ccccc2N2CCN(C(=O)C(C)C)CC2)c1C	PostGolgi ctrl 41.6, CYP2C9 inh 55.7
CCCc1nc(SCC(=O)c2ccc(OC)cc2)c2c(=O)n(C)c(=O)n(C)c2n1	none (no result: PostGolgi yeast, PostGolgi ctrl)
CCOC(=O)C(C)Sc1nc2c(c(=O)[nH]c(=O)n2C)n1Cc1ccc(Cl)cc1 (stereo not given)	PostGolgi ctrl 31.8
CCCC(=O)Nc1cc(-c2nn(C)c(=O)c3ccccc23)ccc1OC	none
S=c1nc(-c2ccc(Br)cc2)oc2c1CCCC2	none
CC(C)c1nc2n[nH]c(N)c2c2c1CSC(C)(C)C2	none
